Screens from PubChem BioAssay.
JMJD2A Tudor inh – inhibitors of human JMJD2A Tudor domain; AlphaScreen JMJD2A-Tudor / H3K4me3 peptide binding; O75164; AID 504339; Potency, µM (titrated, usually from 114 µM), inactives show at the highest dose activity change, negative = inhibition, hits mostly inhibitors; 390,000 tested, 4.4% active; further: on the % scale 0 is the no-effect control and ±100 the full control effect; nearly all actives have a fitted effect of over 50% in size
HP1b chromo inh – HP1-beta chromodomain-methylated histone interaction inhibition. P83916. AlphaScreen HP1-beta / biotin-H3K9me3 peptide binding. Potency, µM (highest dose often 114 µM), for inactives: at the top dose activity change, negative = inhibition, usual class: inhibitors. 390,000 tested, 0.56% active. AID 540317; further: nearly all actives have a fitted effect of over 70% in size
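Compound inhibition of the preformed complex between 50 nM HP1-beta and 50 nM biotinylated H3K9me3 peptide was read by AlphaScreen. Buffer was PBS pH 7.4 with 0.01% Tween-20. Incubations ran 30 min at room temperature, with 10 ug/mL donor/acceptor beads.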
BAZ2B block – BAZ2B (human) inhibition; AlphaScreen BAZ2B-H3K14Ac peptide displacement; Q9UIF8; Potency, µM (titrated, usually from 114 µM), inactives show at the highest dose activity change, negative = inhibition, most hits filed as inhibitors; 360,000 tested, 4.4% active; AID 504333; further: on the % scale 0 is the no-effect control and ±100 the full control effect; nearly all actives have a fitted effect of over 60% in size
Target sequence (Q9UIF8 whole entry, looked up): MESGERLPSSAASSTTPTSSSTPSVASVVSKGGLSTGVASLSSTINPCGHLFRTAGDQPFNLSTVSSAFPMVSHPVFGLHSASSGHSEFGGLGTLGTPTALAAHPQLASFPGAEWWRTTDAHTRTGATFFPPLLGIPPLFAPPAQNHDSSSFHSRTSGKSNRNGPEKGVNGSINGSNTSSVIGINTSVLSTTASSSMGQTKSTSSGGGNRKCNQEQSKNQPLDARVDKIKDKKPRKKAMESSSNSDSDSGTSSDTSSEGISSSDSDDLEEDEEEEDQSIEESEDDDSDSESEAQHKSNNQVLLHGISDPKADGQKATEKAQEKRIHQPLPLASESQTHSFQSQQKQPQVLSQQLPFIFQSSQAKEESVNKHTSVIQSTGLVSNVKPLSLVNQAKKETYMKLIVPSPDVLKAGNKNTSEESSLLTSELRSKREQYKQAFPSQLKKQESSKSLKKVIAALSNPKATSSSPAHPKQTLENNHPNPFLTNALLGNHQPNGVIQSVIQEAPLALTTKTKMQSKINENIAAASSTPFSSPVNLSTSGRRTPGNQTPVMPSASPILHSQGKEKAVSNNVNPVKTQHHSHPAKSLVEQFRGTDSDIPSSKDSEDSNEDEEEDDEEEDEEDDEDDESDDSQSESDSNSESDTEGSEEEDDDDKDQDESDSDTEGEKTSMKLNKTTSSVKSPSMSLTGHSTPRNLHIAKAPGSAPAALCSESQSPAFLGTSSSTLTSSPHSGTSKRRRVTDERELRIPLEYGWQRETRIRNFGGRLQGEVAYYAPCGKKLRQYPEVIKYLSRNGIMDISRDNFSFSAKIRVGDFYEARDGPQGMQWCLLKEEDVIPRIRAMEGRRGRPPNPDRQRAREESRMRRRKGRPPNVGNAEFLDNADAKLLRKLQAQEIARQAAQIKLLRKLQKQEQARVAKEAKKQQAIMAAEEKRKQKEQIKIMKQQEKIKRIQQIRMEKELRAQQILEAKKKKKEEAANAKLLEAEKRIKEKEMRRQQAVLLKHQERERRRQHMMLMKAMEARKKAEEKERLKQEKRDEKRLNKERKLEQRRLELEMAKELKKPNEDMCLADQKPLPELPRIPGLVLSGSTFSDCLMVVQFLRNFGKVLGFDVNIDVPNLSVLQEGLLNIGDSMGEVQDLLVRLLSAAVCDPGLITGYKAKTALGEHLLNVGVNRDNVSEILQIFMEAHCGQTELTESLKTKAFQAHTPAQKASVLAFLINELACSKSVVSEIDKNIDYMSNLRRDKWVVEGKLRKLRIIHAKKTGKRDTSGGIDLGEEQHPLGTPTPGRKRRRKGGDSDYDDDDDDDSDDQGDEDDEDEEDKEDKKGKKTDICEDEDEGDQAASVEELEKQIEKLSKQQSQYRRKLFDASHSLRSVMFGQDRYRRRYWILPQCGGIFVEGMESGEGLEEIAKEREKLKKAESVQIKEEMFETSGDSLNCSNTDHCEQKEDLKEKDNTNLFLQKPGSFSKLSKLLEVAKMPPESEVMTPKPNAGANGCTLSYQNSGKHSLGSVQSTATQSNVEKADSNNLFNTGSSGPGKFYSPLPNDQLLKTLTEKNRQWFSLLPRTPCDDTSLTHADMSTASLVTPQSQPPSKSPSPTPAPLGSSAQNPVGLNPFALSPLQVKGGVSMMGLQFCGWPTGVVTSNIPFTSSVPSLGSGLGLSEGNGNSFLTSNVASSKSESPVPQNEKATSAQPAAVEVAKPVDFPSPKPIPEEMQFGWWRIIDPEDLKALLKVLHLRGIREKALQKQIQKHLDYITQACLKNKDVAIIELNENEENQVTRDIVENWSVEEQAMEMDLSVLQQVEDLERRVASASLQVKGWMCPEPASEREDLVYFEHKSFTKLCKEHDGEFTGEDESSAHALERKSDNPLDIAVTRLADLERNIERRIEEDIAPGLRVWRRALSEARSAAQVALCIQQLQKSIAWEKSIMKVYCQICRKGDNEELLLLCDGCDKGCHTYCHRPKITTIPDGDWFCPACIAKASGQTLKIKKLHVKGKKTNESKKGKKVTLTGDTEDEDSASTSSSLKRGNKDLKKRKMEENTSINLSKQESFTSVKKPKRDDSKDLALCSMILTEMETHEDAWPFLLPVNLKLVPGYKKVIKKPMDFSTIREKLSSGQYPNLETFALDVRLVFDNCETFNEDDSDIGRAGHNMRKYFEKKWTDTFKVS
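AlphaScreen displacement of biotin-H3(5-23)K14Ac peptide (50 nM final) from BAZ2B (50 nM final) in PBS pH 7.4, 0.01% Tween-20; complex preformed 30 min RT, then compounds (top 110 uM) 30 min RT, beads 20 min dark.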
PLK1 PBD inh – inhibitors of human PLK1 polo-box domain binding; Plk1 PBD binding of FITC phosphopeptide, fluorescence polarization; 360,000 tested, 2.8% active; Potency, µM, for inactives: max response, negative = inhibition, actives largely listed as inhibitors; AID 720504; further: series mostly up to about 57 µM; on the % scale 0 is the no-effect control and ±100 the full control effect; nearly all actives have a fitted effect of over 65% in size
G9a block – blocks human histone lysine methyltransferase G9a; Q96KQ7; G9a H3K9 monomethylation, AlphaScreen, 2 h; Potency, µM (titrated, usually from 102 µM), inactives show at the top dose activity, negative = inhibition, actives largely listed as inhibitors; 350,000 tested, 8.8% active; further: on the % scale 0 is the no-effect control and ±100 the full control effect; nearly all actives have a fitted effect of over 75% in size
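Chemiluminescent proximity detection of H3K9 monomethylation, read after 10 min bead incubation in the dark. Reaction: 20 nM G9a, 500 nM biotin-H3K9 peptide, 20 uM SAM cofactor, 2 h, room temperature, following 15 min enzyme-compound preincubation.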
ALOX12 inh – ALOX12 (human) lipoxygenase inhibition | 580,000 tested, 1.1% active | P18054 | purified 12hLO, xylenol orange hydroperoxide absorbance | Potency, µM (highest dose often 108 µM), without a hit: at the top dose activity change, negative = inhibition, hits mostly inhibitors; further: on the % scale 0 is the no-effect control and ±100 the full control effect
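Hydroperoxide product was detected by ferrous iron/xylenol orange as the 573 to 405 nm absorbance ratio. Arachidonic acid at 40 uM (final) was turned over for 30 min at room temperature by 150 nM human 12hLO, pH 7.0 Hepes buffer, after 15 min compound preincubation.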
* = called active by the depositor; ? = inconclusive; nt = no result shown; [ ] = another dose, or the depositor's remark. Sampled rows, rich in hits. Any-hit rate of the full collection: about 9%. The call rests on the fitted dose curve; in most records, active means well fitted curve in the direction sought with a large enough effect; inconclusive means small, poorly fitted or top-dose-only effect, or another doubt; inactive means no such curve, though single readings can be large; an effect the other way counts as inactive or inconclusive. Potency means the concentration at half of the fitted maximal effect.

SMILES	JMJD2A Tudor inh	HP1b chromo inh	BAZ2B block	PLK1 PBD inh	G9a block	ALOX12 inh
O=S(=O)(N/N=C/c1ccc(Cl)cc1)c1ccc(Cc2ncc(C(F)(F)F)cc2Cl)s1	?	-24.2%	-33.5%	?	28.2µM*	13.4%
O=C(Nc1nc(-c2ccc(F)cc2)cs1)C1CCN(C(=O)c2ccc(F)cc2)CC1	-23.4%	11.3%	-0.2%	-2.9%	35.5µM*	?
O=C(c1cccc(Cl)c1)N1CCN(Cc2ccncc2)CC1	?	?	50.1µM*	-7.4%	35.5µM*	?
CC(C)(C)n1ncc2c(=O)n(Cc3ccccc3Br)cnc21	12.1%	100.7%	13.0%	nt	-1.1%[0.501 µM]	4.6%
C#CCOCCOCCOCCNc1nc(N2CCN(C(=O)[C@H](CCCCN)n3cc(CN)nn3)CC2)nc(N2CCN(C(=O)[C@H](CCC(=O)O)n3cc([C@@H](N)CCCCN)nn3)CC2)n1	89.1µM*	32.2%	nt	3.5%	nt	27.2%
CCOc1ccc(NC(=O)CSc2nc(-c3cccs3)cc(C(F)(F)F)n2)c([N+](=O)[O-])c1	-15.2%	16.2%	?	-8.8%	-1.9%	-18.8%
O=C(NC1CCCCNC1=O)c1ccc(Cl)cc1 (configuration not stated)	-3.6%	13.1%	-7.7%	2.8%	-9.0%[59 µM]	3.2%
CCN(CC)CCn1c2c(c(SCC(=O)Nc3cccc4ccccc34)nc1=O)CCC2	-12.2%	4.2%	1.7%	-9.5%	?	-31.1%
Cc1ccccc1OCCNc1cc(N2CCN(CCO)CC2)ccc1[N+](=O)[O-]	?	?	31.6µM*	-7.4%	?	-17.9%
Cc1cc(Cl)c(S(=O)(=O)Nc2ccon2)cc1OCC(=O)NC1CCCCC1	-16.5%[57.1 µM]	25.0%	0.8%	-6.3%	-10.1%[59 µM]	-15.2%
CCOc1ccc2nc(SCC3CC3(Cl)Cl)[nH]c2c1 (configuration not stated)	2.8%	30.7%	-19.1%	3.5%	44.7µM*	?
COc1cccc(CC(=O)N2CCC3(CC2)NC(=O)N(c2ccccc2)N3)c1	nt	nt	nt	nt	nt	3.16µM*
CCOc1ccc(NC(=O)Cn2nnc(-c3ccccc3F)n2)cc1	3.7%	29.3%	-2.1%	-3.7%	-2.1%[59 µM]	-17.3%
Cc1ccc(S(=O)(=O)N2C[C@H]3[C@H]4C(=O)N(c5ccccc5)C(=O)[C@H]4CC(=O)[C@H]3[C@@H]2c2ccc(Cl)cc2)cc1	nt	nt	nt	-13.3%	nt	7.2%
COc1ccc(C(=O)n2c(N)nc3ccccc32)cc1OC	-18.9%	28.1%	?	-13.8%	21.3%[0.501 µM]	-14.3%
CCC(C)NC(=O)C1=Cc2sc3c(c2CS1)CCCC3 (configuration not stated)	nt	nt	nt	nt	nt	14.1µM*
CCc1ccc(CNc2ccc3c(c2)ncn3CC)cc1	44.7µM*	?	?	-2.0%	11.2µM*	-3.0%
CCc1ccc(-n2c(Cc3ccccc3)n[nH]c2=S)cc1	22.4µM*	9.9%	-27.1%	-18.2%	?	?
COc1ccc(NC(=O)CCN2C(=O)C3C4CCC(C4)C3C2=O)cc1 (configuration not stated)	-5.5%	25.5%	24.0%	0.1%	25.1%[59 µM]	-5.8%
O=C(CSc1ncccn1)NNC(=O)c1ccccc1	-12.8%	15.2%	nt	-20.2%	nt	497.5%
C#CC1c2ccccc2CCN1CC=C (configuration not stated)	nt	nt	nt	nt	nt	11.2%
O=C(Nc1ccccc1)N(CCN1CCOCC1)Cc1cccc(Cl)c1	-16.4%	14.1%	3.3%	1.4%	-3.1%	0.8%[57.4 µM]
C#CCOc1ccc(/C=C2/C(=O)N(c3ccc(S(N)(=O)=O)cc3)N=C2C)cc1OC	nt	nt	nt	1.19µM*	nt	?
C=CCn1c(SCC(=O)NC2CCS(=O)(=O)C2)nnc1-c1cc2c(s1)CCC(CC)C2 (configuration not stated)	-17.4%	7.6%	-1.2%	5.9%	-44.4%	9.9%
Cc1ccc(-n2c(=O)c3ccc(C(=O)NCc4ccco4)cc3n(Cc3ccc(Cl)cc3)c2=O)cc1	-12.7%	21.8%	nt	nt	0.2%[59 µM]	?
SMILES	JMJD2A Tudor inh	HP1b chromo inh	BAZ2B block	PLK1 PBD inh	G9a block	ALOX12 inh
CCOc1ccc(N(C)Cc2cc(=O)oc3ccc(OCC)cc23)cc1	?	-37.5%	17.8µM*	-14.4%	10µM*	13.0%
CCOc1ccc(C(=O)Nc2cc3c(cc2N2CCCC2)n(CC)c(=O)n3CC)cc1OCC	-31.9%	6.7%	?	-15.7%	44.7µM*	0.0%
Cc1cc(C(=O)CSCCCn2c(=O)[nH]c3ccccc32)c(C)n1C	50.1µM*	-15.2%	?	-20.6%	10.2%[12.7 µM]	?
Cc1ccnc(SCC(=O)c2ccc(Br)s2)n1	11.1%	50.0%	-35.4%	-22.0%	17.8µM*	-16.5%
CCOc1cc(C(=O)NC(=S)Nn2cnnc2)cc(OCC)c1OCC	?	-7.4%	-30.4%	?	25.1µM*	?
Cc1ccccc1Cn1c(Cl)nc2c1c(=O)n(C)c(=O)n2C	nt	nt	nt	nt	nt	6.6%
CCN1CCN(CCOc2ccccc2OCc2ccccc2)CC1	12.6µM*	?	22.4µM*	-12.3%	20µM*	?
Cc1cccc(N2CCN(C(=O)c3ccc4c(c3)c(C)c(C)n4C)CC2C)c1 (configuration not stated)	28.2µM*	39.8µM*	22.4µM*	3.2%	44.7µM*	-10.6%
Cc1ccc(C(=O)N/C(=C\c2ccco2)C(=O)NCCCn2ccnc2)cc1C	17.8µM*	25.1%	7.94µM*	-3.3%	-39.9%[59 µM]	11.0%
COc1ccc(CNC(=O)c2ccc3c(c2)CCN3S(=O)(=O)c2ccc(C)cc2)cc1	-7.2%	35.1%	-17.6%	nt	7.2%[59 µM]	-12.2%
COc1ccc(NC(=S)Nc2ccc(S(N)(=O)=O)cc2)c(OC)c1	-10.0%	-10.0%	-38.3%	-18.8%	56.2µM*	?
CCOc1ccc(Br)cc1C1C(C(=O)OC)=C(N)Oc2cc(N(C)C)ccc21 (configuration not stated)	50.1µM*	?	?	7.8%	?	7.7%
COc1ccc(CN[C@@H]2CO[C@H](CNC(=O)NC(C)C)[C@H]2O)cc1	nt	nt	nt	nt	nt	-17.2%[176 µM]
Cc1nc(NC(=O)CSc2nccn2C)sc1C(=O)N(C)C	-21.3%	7.9%	-15.0%	-3.7%	28.9%	17.8µM*
